# Results filed as inconclusive are left out. Calls of active or inactive are those of the source. Unless noted, calls come from the whole dose curve; as a rule, active = well fitted curve in the direction sought with a large enough effect; inconclusive = small, poorly fitted or top-dose-only effect, or another doubt; inactive = no such curve, though single readings can be large; an effect the other way counts as inactive or inconclusive.
# What was measured:
# [1] = qHTS Assay for Lipid Storage Modulators (AID 1519; calls by dose curve; for activity change, negative = inhibition: % is set by controls: 0 for no effect and ±100 for the full control effect); details: Drosophila S3 cells, BODIPY lipid droplet/cell ratio, laser cytometry, cells loaded with oleic acid
# In short: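 Cells seeded at 5,000 per well were treated with compounds over a concentration series and loaded with oleic acid (400 uM, as added). Lipid droplet fluorescence (488 nm excitation, 500-530 nm channel) was read by laser-scanning cytometry and normalized to 20 uM Triacsin C.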
# [2] = biological target: ATP-dependent 6-phosphofructokinase (Trypanosoma brucei brucei) (UniProt O15648); assay: qHTS Assay to Find Inhibitors of T. brucei phosphofructokinase: hit validation (AID 492961);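 note: luminescence reports ADP formed as PFK phosphorylates fructose-6-phosphate with ATP; % is set by controls: 0 for no effect and ±100 for the full control effect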
# Sequence of ATP-dependent 6-phosphofructokinase (Trypanosoma brucei brucei) (O15648 whole entry, looked up): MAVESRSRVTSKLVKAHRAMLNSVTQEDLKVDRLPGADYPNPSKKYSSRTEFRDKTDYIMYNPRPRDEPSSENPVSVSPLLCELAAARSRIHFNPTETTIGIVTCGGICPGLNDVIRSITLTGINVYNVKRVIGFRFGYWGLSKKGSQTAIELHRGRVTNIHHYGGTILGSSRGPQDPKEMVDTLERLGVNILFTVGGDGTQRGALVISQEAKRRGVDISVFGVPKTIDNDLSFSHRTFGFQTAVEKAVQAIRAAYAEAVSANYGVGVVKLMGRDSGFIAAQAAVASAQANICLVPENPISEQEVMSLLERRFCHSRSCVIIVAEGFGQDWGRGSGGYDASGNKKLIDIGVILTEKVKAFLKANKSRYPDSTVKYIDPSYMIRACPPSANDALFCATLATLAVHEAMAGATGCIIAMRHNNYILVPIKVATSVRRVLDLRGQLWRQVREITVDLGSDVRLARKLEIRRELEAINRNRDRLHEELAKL
# In short: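 Percent activity derived from corrected luminescence, normalized between 0x and 1x enzyme controls, then fitted to concentration-response curves. Conditions: 1.25 nM PFK, 0.1 mM ATP, 0.5 mM F6P, 45 min RT.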
# [3] = biological target: Ubiquitin carboxyl-terminal hydrolase 1 (Homo sapiens) (UniProt O94782); assay: Inhibitors of USP1/UAF1: Pilot qHTS (AID 504865);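 note: rhodamine fluorescence freed from ubiquitin-rhodamine substrate followed over time; top concentration of the series differs between compounds; % is set by controls: 0 for no effect and ±100 for the full control effect; nearly all actives have a fitted effect of over 35% in size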
# Sequence of Ubiquitin carboxyl-terminal hydrolase 1 (Homo sapiens) (O94782 whole entry, looked up): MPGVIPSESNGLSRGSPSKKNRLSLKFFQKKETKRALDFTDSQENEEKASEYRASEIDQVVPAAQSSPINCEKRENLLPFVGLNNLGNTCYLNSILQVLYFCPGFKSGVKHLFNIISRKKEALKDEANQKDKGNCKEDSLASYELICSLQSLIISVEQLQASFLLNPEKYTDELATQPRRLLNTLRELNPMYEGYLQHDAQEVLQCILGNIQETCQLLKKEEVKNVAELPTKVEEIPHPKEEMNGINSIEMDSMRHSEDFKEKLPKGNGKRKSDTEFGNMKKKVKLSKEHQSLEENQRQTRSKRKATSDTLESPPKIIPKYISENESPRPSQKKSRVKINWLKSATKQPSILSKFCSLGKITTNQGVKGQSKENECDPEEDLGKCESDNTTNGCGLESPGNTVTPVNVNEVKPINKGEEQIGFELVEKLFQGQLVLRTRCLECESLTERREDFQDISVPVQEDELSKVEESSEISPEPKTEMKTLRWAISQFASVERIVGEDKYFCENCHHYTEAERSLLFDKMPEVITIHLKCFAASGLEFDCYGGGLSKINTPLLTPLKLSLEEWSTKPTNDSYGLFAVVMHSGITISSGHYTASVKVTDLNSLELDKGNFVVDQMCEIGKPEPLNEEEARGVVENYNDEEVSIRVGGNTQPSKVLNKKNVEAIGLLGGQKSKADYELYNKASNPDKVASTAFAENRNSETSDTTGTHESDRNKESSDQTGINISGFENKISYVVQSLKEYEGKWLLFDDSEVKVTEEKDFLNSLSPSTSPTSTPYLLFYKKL
# In short: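 USP1/UAF1 complex at 1 nM preincubated 15 min at room temperature with compound, then Ub-Rho substrate added at 150 nM final. Fluorescence (480/540 nm) read kinetically in 50 mM HEPES pH 7.8, 0.5 mM EDTA, 1 mM TCEP, 0.1 mg/ml BSA, 0.01% Tween-20.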
# [4] = biological target: Luciferin 4-monooxygenase (Photinus pyralis) (UniProt P08659); assay: Biochemical firefly luciferase enzyme assay for NPC (AID 624030);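 note: purified P. pyralis luciferase at 10 nM with luciferin and ATP substrate; 0% = DMSO and -100% = full luciferase inhibition by PTC124 control; nearly all actives have a fitted effect of over 70% in size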
# Sequence of Luciferin 4-monooxygenase (Photinus pyralis) (P08659 whole entry, looked up): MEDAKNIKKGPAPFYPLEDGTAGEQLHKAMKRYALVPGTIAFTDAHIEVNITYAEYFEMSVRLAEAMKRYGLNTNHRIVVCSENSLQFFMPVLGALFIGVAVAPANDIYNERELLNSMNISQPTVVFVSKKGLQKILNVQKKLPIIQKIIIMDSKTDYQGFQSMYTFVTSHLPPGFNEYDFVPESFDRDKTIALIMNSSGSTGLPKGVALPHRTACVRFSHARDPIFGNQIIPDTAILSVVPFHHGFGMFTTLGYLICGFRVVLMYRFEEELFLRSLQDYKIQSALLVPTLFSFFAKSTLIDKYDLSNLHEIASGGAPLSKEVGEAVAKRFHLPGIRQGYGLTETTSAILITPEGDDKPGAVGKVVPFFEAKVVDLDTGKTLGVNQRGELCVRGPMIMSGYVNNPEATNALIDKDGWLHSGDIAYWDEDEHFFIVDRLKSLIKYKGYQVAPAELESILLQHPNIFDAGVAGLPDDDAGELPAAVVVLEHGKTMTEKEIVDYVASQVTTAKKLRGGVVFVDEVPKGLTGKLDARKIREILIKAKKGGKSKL
# In short: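 Counter-screen for direct inhibition of the luciferase enzyme by approved-drug library compounds, run at 10 nM enzyme in 50 mM Tris acetate (final). Luminescence was read within 5 min of enzyme-buffer addition and normalized to PTC124 versus DMSO (0%).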
# [5] = biological target: Cytochrome P450 3A4 (Homo sapiens) (UniProt P08684); assay: qHTS Assay for Inhibitors and Substrates of Cytochrome P450 3A4 (AID 884); note: nearly all actives have a fitted effect of over 50% in size; note: potency is the fitted concentration of half-maximal effect; for activity change, negative = inhibition: % is set by controls: 0 for no effect and ±100 for the full control effect
# Sequence of Cytochrome P450 3A4 (Homo sapiens) (P08684 whole entry, looked up): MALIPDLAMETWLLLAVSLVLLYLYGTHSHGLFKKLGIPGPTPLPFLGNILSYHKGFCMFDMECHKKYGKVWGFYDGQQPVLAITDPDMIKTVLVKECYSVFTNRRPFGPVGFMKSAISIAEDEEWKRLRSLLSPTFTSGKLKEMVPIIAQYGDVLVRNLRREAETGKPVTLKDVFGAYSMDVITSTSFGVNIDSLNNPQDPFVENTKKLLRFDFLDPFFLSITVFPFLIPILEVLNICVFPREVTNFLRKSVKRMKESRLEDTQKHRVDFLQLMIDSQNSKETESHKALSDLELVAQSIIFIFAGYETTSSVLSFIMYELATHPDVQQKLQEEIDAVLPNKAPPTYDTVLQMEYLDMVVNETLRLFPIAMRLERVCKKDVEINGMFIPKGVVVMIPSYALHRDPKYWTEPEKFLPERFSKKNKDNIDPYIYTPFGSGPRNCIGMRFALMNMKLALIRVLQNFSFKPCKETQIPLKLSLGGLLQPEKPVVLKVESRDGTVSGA
# In short: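 Luminescent readout of luciferin produced by CYP3A4 (20 nM) dealkylation of Luciferin-PPXE, 25 uM (its KM). NADPH-driven reaction ran 60 min at RT after 10 min compound preincubation; data scaled to 57 uM ketoconazole as 100% inhibition.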
# [6] = biological target: Cytochrome P450 3A4 (Homo sapiens) (UniProt P08684); assay: qHTS Assay for Activators of Cytochrome P450 3A4 (AID 885); note: nearly all actives have a fitted effect of over 65% in size
# In short: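 Activators are scored by enhanced luminescence from CYP3A4 conversion of luciferin-PPXE (25uM, equal to KM) to luciferin, after 60 min at RT with an NADPH-regenerating system.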
# [7] = qHTS profiling for inhibitors of Plasmodium falciparum proliferation (AID 504749); note: potency is the fitted concentration of half-maximal effect;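 for activity, negative = inhibition: 0% = DMSO vehicle and full inhibition = artemisinin control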; for all read-outs here: nearly all actives have a fitted effect of over 60% in size; details: P. falciparum in erythrocytes, SYBR Green DNA, 72 h; for activity, negative = inhibition: at 28.7 µM (top of the series)
# In short: (§1)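 Quantitative HTS: compounds pinned into medium, infected erythrocytes added (0.3% parasitemia, 2.5% hematocrit), 72 h culture at 37 C under 5% CO2. Saponin/Triton lysis with SYBR Green I, overnight RT, then fluorescence read.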
# CP217 = assay: as above; details: P. falciparum in erythrocytes, SYBR Green DNA, 72 h; series mostly up to 28.7 µM
# In short: as §1
# CP252 = assay: as above; details: P. falciparum in erythrocytes, SYBR Green DNA, 72 h; series mostly up to 12.8 µM
# In short: as §1
# CP256 = assay: as above; details: P. falciparum in erythrocytes, SYBR Green DNA, 72 h; series mostly up to 28.7 µM
# In short: as §1
# CP262 = assay: as above; details: P. falciparum in erythrocytes, SYBR Green DNA, 72 h; series mostly up to 28.7 µM
# In short: as §1
# C2A = assay: as above; details: P. falciparum in erythrocytes, SYBR Green DNA, 72 h; series mostly up to 28.7 µM
# In short: as §1
# [8] = measured here: cell count channel max response
# [9] = measured here: lipid channel max response
structure (smiles),measurement,setting,value
CC(C)CC(CN)CC(=O)O (stereo not given),"activity change, negative = inhibition",[1]; at 57.5 µM (top of the series),8.71% (inactive)
same,max response,[1]; [8],14.3%
same,max response,[1]; [9],26.2%
same,Potency,[2],inactive
same,Potency,[3],inactive
same,Potency,[4],inactive
Cc1[nH]c2ccccc2c1CN(C)C,Potency,[5],12.6 µM (active)
same,Potency,[6],inactive
same,"activity change, negative = inhibition",[1]; at 57.5 µM (top of the series),11.5% (inactive)
same,max response,[1]; [8],9.14%
same,max response,[1]; [9],21.3%
same,Potency,[3],inactive
CC(C)(O)[C@@H]1C2OC(=O)[C@@H]1[C@]1(O)C[C@H]3O[C@]34C(=O)O[C@H]2[C@]14C,"activity change, negative = inhibition",[1]; at 57.5 µM (top of the series),5.46% (inactive)
same,max response,[1]; [8],3.27%
same,max response,[1]; [9],5.39%
same,Potency,[3],inactive
C=C[C@H]1CN2CC[C@H]1C[C@H]2c1[nH]c2ccccc2c1CCO,Potency,[6],inactive
same,"activity change, negative = inhibition",[1]; at 57.5 µM (top of the series),2.01% (inactive)
same,max response,[1]; [8],-5.69%
same,max response,[1]; [9],-2.67%
same,Potency,[3],inactive
C=CC1CN2CCC1CC2C(OC(=O)OCC)c1ccnc2ccc(OC)cc12 (stereo not given),Potency,[5],7.94 µM (active)
same,Potency,[6],inactive
same,"activity change, negative = inhibition",[1]; at 57.5 µM (top of the series),5.87% (inactive)
same,max response,[1]; [8],0.936%
same,max response,[1]; [9],9.58%
same,Potency,[2],inactive
same,Potency,[3],inactive
same,Potency,[4],inactive
same,Potency,[7]; parasite line A,1.58 µM (active)
same,Potency,[7]; parasite line B,2.24 µM (active)
same,Potency,CP217,7.94 µM (active)
same,Potency,CP252,8.91 µM (active)
same,Potency,CP256,11.2 µM (active)
same,Potency,CP262,6.01 µM (active)
CC(C)N1C(=O)c2ccccc2NS1(=O)=O,Potency,[5],inactive
same,"activity change, negative = inhibition",[1]; at 57.5 µM (top of the series),2.96% (inactive)
same,max response,[1]; [8],13.1%
same,max response,[1]; [9],17.2%
same,Potency,[3],inactive
COc1cc2c(c(OC)c1OC)-c1ccc(OC)c(=O)cc1[C@H](NC(C)=O)CC2,"activity change, negative = inhibition",[1]; at 25.7 µM (top of the series),-7.92% (inactive)
same,max response,[1]; [8],-13.6%
same,max response,[1]; [9],-22.5%
same,Potency,[3],inactive
CCC(=O)Nc1ccc(Cl)c(Cl)c1,Potency,[5],15.8 µM (active)
same,Potency,[6],inactive
same,"activity change, negative = inhibition",[1]; at 57.5 µM (top of the series),7.8% (inactive)
same,max response,[1]; [8],9.78%
same,max response,[1]; [9],21.3%
same,Potency,[3],inactive
O=C(O)COc1cc(Cl)c(Cl)cc1Cl,Potency,[5],inactive
same,"activity change, negative = inhibition",[1]; at 57.5 µM (top of the series),1.28% (inactive)
same,max response,[1]; [8],13.2%
same,max response,[1]; [9],18.6%
same,Potency,[3],inactive
CN1[C@@H]2CC(OC(=O)[C@H](CO)c3ccccc3)C[C@@H]1[C@H]1O[C@H]12 (stereo not given in full),"activity change, negative = inhibition",[1]; at 57.5 µM (top of the series),4.98% (inactive)
same,max response,[1]; [8],-8.42%
same,max response,[1]; [9],-4.12%
same,Potency,[3],inactive
C[C@]12CCC3C(CC[C@H]4C[C@@H](O)CC[C@]34C)[C@@H]1CCC2=O (stereo not given in full),Potency,[6],inactive
same,"activity change, negative = inhibition",[1]; at 57.5 µM (top of the series),0.0615% (inactive)
same,max response,[1]; [8],-8.24%
same,max response,[1]; [9],-8.16%
same,Potency,[3],inactive
CC(C)c1cc2c(c(O)c1O)[C@]1(C(=O)O)CCCC(C)(C)C1CC2 (stereo not given in full),Potency,[5],0.316 µM (active)
same,Potency,[6],inactive
same,"activity change, negative = inhibition",[1]; at 57.5 µM (top of the series),4.21% (inactive)
same,max response,[1]; [8],-11.1%
same,max response,[1]; [9],-4.62%
same,Potency,[3],inactive
CC1=C2CCC3C4CCC(=O)[C@@]4(C)CCC3[C@]2(C)CCC1=O (stereo not given in full),Potency,[5],5.01 µM (active)
same,Potency,[6],inactive
same,"activity change, negative = inhibition",[1]; at 57.5 µM (top of the series),7.19% (inactive)
same,max response,[1]; [8],5.35%
same,max response,[1]; [9],8.56%
same,Potency,[3],inactive
O=C1C=C2C=CC3C[C@@]2(O1)C1CCCCN31 (stereo not given in full),Potency,[6],inactive
same,"activity change, negative = inhibition",[1]; at 57.5 µM (top of the series),4.29% (inactive)
same,max response,[1]; [8],5.82%
same,max response,[1]; [9],10.8%
same,Potency,[2],inactive
same,Potency,[3],inactive
same,Potency,[4],inactive
same,Potency,[7]; parasite line A,11.2 µM (active)
same,Potency,[7]; parasite line B,8.91 µM (active)
same,Potency,C2A,12.6 µM (active)
same,Potency,CP217,8.91 µM (active)
same,Potency,CP252,11.2 µM (active)
same,Potency,CP256,11.2 µM (active)
same,Potency,CP262,13.5 µM (active)
CC(C)OC(=O)Nc1cccc(Cl)c1,Potency,[5],inactive
same,"activity change, negative = inhibition",[1]; at 57.5 µM (top of the series),8.95% (inactive)
same,max response,[1]; [8],5.17%
same,max response,[1]; [9],15.8%
same,Potency,[3],inactive
CCc1cccc(C)c1N(C(=O)CCl)C(C)COC (stereo not given),"activity change, negative = inhibition",[1]; at 57.5 µM (top of the series),1.46% (inactive)
same,max response,[1]; [8],1.84%
same,max response,[1]; [9],4.99%
same,Potency,[3],inactive
CC([C@H](O)c1ccccc1)N(C)C (stereo not given in full),"activity change, negative = inhibition",[1]; at 57.5 µM (top of the series),4.16% (inactive)
same,max response,[1]; [8],14.6%
same,max response,[1]; [9],17.5%
same,Potency,[2],inactive
same,Potency,[3],inactive
same,Potency,[4],inactive
same,"activity, negative = inhibition",[7]; parasite line A,3.7% (inactive)
same,"activity, negative = inhibition",[7]; parasite line B,-27.1% (inactive)
same,Potency,C2A,inactive
same,Potency,CP217,inactive
same,Potency,CP252,inactive
same,Potency,CP256,inactive
same,Potency,CP262,inactive
CNC(=O)Oc1ccccc1OC(C)C,Potency,[5],inactive
same,"activity change, negative = inhibition",[1]; at 57.5 µM (top of the series),5.74% (inactive)
same,max response,[1]; [8],11.3%
same,max response,[1]; [9],18.3%
same,Potency,[3],inactive
CN1C2CC(OC(=O)C(CO)c3ccccc3)C[C@@H]1[C@H]1OC21 (stereo not given in full),"activity change, negative = inhibition",[1]; at 57.5 µM (top of the series),7.13% (inactive)
same,max response,[1]; [8],12.9%
same,max response,[1]; [9],25.6%
same,Potency,[3],inactive
CCCCSP(=O)(SCCCC)SCCCC,Potency,[5],inactive
same,"activity change, negative = inhibition",[1]; at 57.5 µM (top of the series),12.5% (inactive)
same,max response,[1]; [8],36.8%
same,max response,[1]; [9],52%
same,Potency,[3],inactive
CC[C@@H]1CN2CC[C@@H]1C[C@H]2[C@H](O)c1ccnc2ccc(OC)cc12,"activity change, negative = inhibition",[1]; at 57.5 µM (top of the series),-1.21% (inactive)
same,max response,[1]; [8],1.88%
same,max response,[1]; [9],1.41%
same,Potency,[3],inactive
CNC(=O)CSP(=S)(OC)OC,Potency,[5],inactive
same,"activity change, negative = inhibition",[1]; at 57.5 µM (top of the series),4.16% (inactive)
same,max response,[1]; [8],5.57%
same,max response,[1]; [9],8.94%
same,Potency,[3],inactive
N#Cc1c(Cl)cccc1Cl,Potency,[5],inactive
same,"activity change, negative = inhibition",[1]; at 57.5 µM (top of the series),7.12% (inactive)
same,max response,[1]; [8],9.19%
same,max response,[1]; [9],14.3%
same,Potency,[3],inactive
